The results in this text go back to ChEMBL document CHEMBL4513158, “CO-ADD screening of RKDF (India) compounds”.

One assay relates to Klebsiella pneumoniae. The note with it: Concentration 32 ug.mL-1; ASSAY_TEST Inhibition of Bacterial Growth; detection method Absorption (OD600); MEDIA CAMHB; plate type 384well; NBS; CORNING #3640; time 18 hr.
The next assay relates to Candida albicans. The note with it: 32 ug/mL.
Another assay deals with Cryptococcus neoformans. Particulars: Concentration 32 ug.mL-1; ASSAY_TEST Inhibition of Fungal Growth; detection method Resazurin; Absorption (OD600-OD570); plate type 384well; NBS; CORNING #3640. For orientation: The colour change of resazurin is a common sign of viable cells or microbes.

Structures are written as SMILES. Measured potencies and affinities stand elsewhere.

The term Inhibition denotes the drop in the measured response relative to a control, in per cent. Turning to `C=C[C@H]1[C@H](O[C@@H]2O[C@H](CO)[C@@H](O)[C@H](O)[C@H]2O)OC=C2C(=O)OCC[C@]21O` [SWERTIAMARIN], the Inhibition with Klebsiella pneumoniae was 13.48%; with Candida albicans it was 14.2%; in the assay on Cryptococcus neoformans it was 102.17%.

For the molecule `CN(C)C(=N)NC(=N)N.Cl` [METFORMIN HYDROCHLORIDE], the Inhibition in the assay on Klebsiella pneumoniae was determined as 14.76%; in the assay on Candida albicans, 99%; with Cryptococcus neoformans, 90.72%.
